Some test systems named below: SK-MEL-2 melanoma; EKVX NSCLC; SN12C renal; UO-31 renal; TK-10 renal; ACHN renal; CAKI-1 renal; A498 renal; CCRF-CEM leukemia; MOLT-4 leukemia; SR leukemia; RPMI-8226 leukemia; OVCAR-8 ovarian; OVCAR-4 ovarian; SK-OV-3 ovarian; IGROV1 ovarian; OVCAR-3 ovarian; HS 578T breast; NCI/ADR-RES ovarian; OVCAR-5 ovarian.
Assay in all cases: NCI-60 one-dose screen, 48 h (100 = growth as untreated, 0 = no growth, -100 = all killed)
Conditions in all cases: 10 µM unless noted

Structures are written as SMILES. Compounds without any hit were thinned out: in the full panel of roughly 83,000, 20% have a hit.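 Testing used 96-well plates and a 48-hour single-concentration exposure. Example: -40 means 40% of the starting cells died.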 Unmarked numbers belong to inactive results. Active and inactive are the calls of the source. How the source made its calls: active means growth percent below 10; inactive means the rest.

On to `Oc1ccc(Cl)cc1Cc1cc(Cl)ccc1O`, for which the growth with SK-MEL-2 melanoma was 5.31% (active); with EKVX NSCLC, 60.9%; in the test on SN12C renal it was 11.4%; with UO-31 renal it was 22.9%; with TK-10 renal, 113%; in the test on ACHN renal it was 26.1%. In addition, the growth in the test with CAKI-1 renal is 83.5%; in the test with A498 renal it was 63.6%; in the test with CCRF-CEM leukemia, 22.7%; with MOLT-4 leukemia it was 41.3%; in the test with SR leukemia, 81.4%; in the test on RPMI-8226 leukemia, -1.2% (active). The growth is 20.9% in the test on OVCAR-8 ovarian; 38.7% in the test with OVCAR-4 ovarian; 84.8% in the test with SK-OV-3 ovarian; 41.1% in the test with IGROV1 ovarian; 9.92% (active) with OVCAR-3 ovarian; 34.2% with HS 578T breast. Further, the growth with NCI/ADR-RES ovarian is 4.47% (active).
Regarding `COc1ccc(/C=C2/C(=O)ON=C2C)cc1`, the growth was 96% in the test with SK-MEL-2 melanoma; 109% with EKVX NSCLC; 95.6% in the test with SN12C renal; 99% with UO-31 renal; 96.5% with TK-10 renal; 118% in the test with ACHN renal. The growth in the test with CAKI-1 renal was 102%; with A498 renal it was 100%; with CCRF-CEM leukemia, 105%; with MOLT-4 leukemia it was 107%; with SR leukemia, 115%; with RPMI-8226 leukemia it was 99.1%. Also, the growth in the test on OVCAR-8 ovarian is 105%; in the test with OVCAR-4 ovarian, 115%; with SK-OV-3 ovarian, 100%; in the test on IGROV1 ovarian, 115%; in the test with OVCAR-3 ovarian it was 111%; in the test on HS 578T breast, 102%. Moreover, the growth in the test with NCI/ADR-RES ovarian is 115%.
On to `CCN(CC)CC(O)c1cc(-c2ccc(Cl)cc2)nc2cc(Cl)ccc12` (centres undefined), for which the growth is 22.7% in the test with SK-MEL-2 melanoma; 60.5% with EKVX NSCLC; 29.6% in the test on SN12C renal; 35.2% in the test on UO-31 renal; 20.6% with TK-10 renal; 7.25% (active) in the test on ACHN renal. Besides, the growth was -16.5% (active) in the test on CAKI-1 renal; 64.6% in the test on A498 renal; 3.88% (active) in the test on CCRF-CEM leukemia; -18.3% (active) in the test on MOLT-4 leukemia; -12.3% (active) with SR leukemia; 34.4% with RPMI-8226 leukemia. Moreover, the growth with OVCAR-8 ovarian is 38%; in the test with OVCAR-4 ovarian, 53.3%; in the test with SK-OV-3 ovarian, 60%; in the test with IGROV1 ovarian it was 10.3%; with OVCAR-3 ovarian, 56.8%; in the test on HS 578T breast, 40.6%. Also, the growth with NCI/ADR-RES ovarian was 29.8%.
For `O=C1Nc2ccc(Br)cc2C1=O`, the growth with SK-MEL-2 melanoma was 117%; in the test with EKVX NSCLC, 101%; in the test with SN12C renal, 97%; in the test with UO-31 renal, 78.9%; in the test with TK-10 renal, 131%; in the test on ACHN renal, 101%. The growth was 100% in the test with CAKI-1 renal; 107% in the test with A498 renal; 95.9% in the test on MOLT-4 leukemia; 81.9% in the test with SR leukemia; 96.4% in the test with RPMI-8226 leukemia; 100% in the test on OVCAR-8 ovarian. Also, the growth in the test on OVCAR-5 ovarian is 103%; in the test with OVCAR-4 ovarian, 93.2%; in the test with SK-OV-3 ovarian, 93.9%; in the test on IGROV1 ovarian, 97.9%; in the test with OVCAR-3 ovarian it was 90.5%; in the test with HS 578T breast, 95.7%. The growth with NCI/ADR-RES ovarian is 108%.
For `CC1=CC(=O)C=CC1(C)C(Cl)(Cl)Cl` (centres undefined), the growth is 87.5% with SK-MEL-2 melanoma; 100% in the test with EKVX NSCLC; 88.8% in the test with SN12C renal; 92% with UO-31 renal; 80.2% in the test with TK-10 renal; 97.3% in the test on ACHN renal. The growth in the test with CAKI-1 renal is 104%; in the test with A498 renal it was 87.6%; with CCRF-CEM leukemia, 94.9%; in the test with SR leukemia, 94.2%; with RPMI-8226 leukemia, 104%; in the test with OVCAR-8 ovarian, 90.3%. For the same compound, the growth in the test on OVCAR-5 ovarian is 101%; in the test with OVCAR-4 ovarian, 114%; with SK-OV-3 ovarian it was 94.3%; in the test with IGROV1 ovarian it was 100%; with OVCAR-3 ovarian, 116%; in the test on HS 578T breast, 93.1%. For the same compound, the growth in the test with NCI/ADR-RES ovarian is 102%.
For `COc1ccc(NC(=O)/C(=C/N2C(=O)/C(=C/c3ccc(OC)c(OC)c3)NC2=S)C(C)=O)cc1`, the growth in the test with SK-MEL-2 melanoma is 87.1%; in the test with EKVX NSCLC, 93.5%; in the test with SN12C renal it was 80.8%; in the test with UO-31 renal, 54.6%; in the test on TK-10 renal, 110%; with ACHN renal it was 79.6%. The growth with CAKI-1 renal is 92.3%; in the test on A498 renal, 87.6%; in the test on CCRF-CEM leukemia, 80.3%; in the test on RPMI-8226 leukemia, 76.6%; in the test with OVCAR-8 ovarian, 80.8%; in the test on OVCAR-5 ovarian, 99.3%. In addition, the growth in the test on OVCAR-4 ovarian was 85.1%; with SK-OV-3 ovarian, 55.9%; in the test with IGROV1 ovarian it was 74.7%; in the test with OVCAR-3 ovarian, 79%; with HS 578T breast, 40.7%; in the test on NCI/ADR-RES ovarian, 77.6%.
For the compound `Cc1cc(C(N)=O)cc(C)c1C(=O)OCCCl`, the growth in the test on SK-MEL-2 melanoma is 119%; in the test with EKVX NSCLC it was 89.1%; with SN12C renal it was 98.3%; in the test on UO-31 renal it was 86.2%; with TK-10 renal, 106%; with ACHN renal it was 108%. Besides, the growth is 97.6% in the test with CAKI-1 renal; 98.8% in the test on A498 renal; 112% with CCRF-CEM leukemia; 89.6% with SR leukemia; 111% in the test with RPMI-8226 leukemia; 102% in the test on OVCAR-8 ovarian. Further, the growth in the test on OVCAR-5 ovarian is 108%; in the test with OVCAR-4 ovarian, 103%; in the test on SK-OV-3 ovarian, 105%; with IGROV1 ovarian, 111%; in the test on OVCAR-3 ovarian, 99.5%; in the test on HS 578T breast, 97%. Further, in the test on NCI/ADR-RES ovarian, the growth was 107%.
Consider `NC(=S)N/N=C\c1nccc2c(C(F)(F)F)cccc12`, for which the growth with SK-MEL-2 melanoma is -7.77% (active); with EKVX NSCLC, 1.87% (active); with SN12C renal, 17.2%; in the test on UO-31 renal, -35.2% (active); with TK-10 renal it was 17%; in the test on ACHN renal, 6.72% (active). The growth in the test with CAKI-1 renal was -2.51% (active); with CCRF-CEM leukemia, -9.85% (active); in the test on MOLT-4 leukemia it was -40.2% (active); in the test with SR leukemia it was -28.6% (active); with RPMI-8226 leukemia, -13.9% (active); in the test with OVCAR-8 ovarian it was 11.1%. Besides, the growth is 11.4% in the test on SK-OV-3 ovarian; 4.12% (active) with IGROV1 ovarian; 15.3% in the test on OVCAR-3 ovarian; 54.3% in the test on HS 578T breast; 0.716% (active) in the test on NCI/ADR-RES ovarian.

For the origin of these results see PubChem BioAssay (NCI).
